Assay results reported in PubChem BioAssay (NCI).
Compounds without any hit were thinned out: in the full panel of roughly 83,000, 20% have a hit.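 Compound tested at a single concentration for 48 hours in 96-well plates; a percent growth value below 10 was scored as active.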 Active and inactive are the calls of the source.

Key:
Assay in all cases: NCI-60 one-dose screen, 48 h (100 = growth as untreated, 0 = no growth, -100 = all killed)
Conditions in all cases: 10 µM unless noted
[1] = tested on: NCI-H23 lung
[2] = tested on: NCI-H226 lung
[3] = tested on: NCI-H322M lung
[4] = tested on: HOP-62 NSCLC
[5] = tested on: NCI-H460 lung
[6] = tested on: HOP-92 NSCLC
[7] = tested on: NCI-H522 lung
[8] = tested on: A549/ATCC NSCLC
[9] = tested on: 786-0 renal
[10] = tested on: COLO 205 colon
[11] = tested on: DU-145 prostate
[12] = tested on: K-562 leukemia
[13] = tested on: MALME-3M melanoma
[14] = tested on: MDA-MB-231 breast
[15] = tested on: RXF 393 renal
[16] = tested on: SF-268 CNS
[17] = tested on: SF-295 CNS
[18] = tested on: SF-539 CNS
[19] = tested on: UACC-257 melanoma
[20] = tested on: M14 melanoma

Measured: growth

O=CN(SSN(C=O)C1CCCCC1)C1CCCCC1
inactive: [1] 115% | [2] 91.9% | [3] 110% | [4] 95.4% | [5] 125% | [6] 135% | [8] 119% | [9] 105% | [10] 113% | [11] 115% | [12] 52.3% | [13] 73.9% | [14] 102% | [15] 12.4% | [16] 103% | [17] 105% | [18] 102% | [19] 124% | [20] 92.7%
active: [7] -25.1%

C=C1C(=O)O[C@H]2[C@H]1CC/C(COC(=O)CCSSCCC(=O)OC/C1=C/CC[C@@]3(C)O[C@H]3[C@H]3OC(=O)C(=C)[C@@H]3CC1)=C\CC[C@@]1(C)O[C@@H]21
active: [6] -57.7% | [7] -79.8% | [9] -70.9% | [10] -72.5% | [12] -1.59% | [13] -27.1% | [14] -83.7% | [15] -93.6% | [18] -63.4% | [19] -7.74% | [20] -10.1%
inactive: [1] 26.4% | [2] 78.1% | [3] 94.6% | [4] 72.3% | [5] 64% | [8] 60.8% | [11] 10.7% | [16] 24.8% | [17] 72.9%

COc1nc2ccc(C)cc2cc1-c1nc2c(cnn2-c2ccc(Br)cc2)c(=O)[nH]1
active: [7] 3.48%
inactive: [1] 44.9% | [2] 57.5% | [3] 72.7% | [4] 45.5% | [5] 27.1% | [6] 51.6% | [8] 57.7% | [9] 41.5% | [10] 74.2% | [11] 53.4% | [12] 16% | [13] 73% | [14] 76.1% | [15] 15.9% | [16] 49.6% | [17] 26.7% | [18] 12.1% | [19] 47.4% | [20] 27.7%

O=C1c2cccc3cccc(c23)C(=O)N1N1C(=O)c2cccc3c(NC4CCCCC4)ccc(c23)C1=O
inactive: [1] 90.4% | [2] 94% | [3] 96.4% | [4] 92.6% | [5] 98.8% | [6] 79.9% | [7] 88.1% | [8] 94.4% | [9] 105% | [10] 103% | [11] 106% | [12] 87.1% | [13] 90.8% | [14] 75.6% | [15] 92.9% | [16] 93.6% | [17] 95.3% | [18] 94.2% | [19] 100% | [20] 96.2%

CCOC(=O)/C=C1\S/C(=N\Nc2ccc([N+](=O)[O-])cc2[N+](=O)[O-])N(Cc2ccccc2)C1=O
inactive: [1] 76.8% | [2] 93.1% | [3] 97.9% | [4] 103% | [5] 93.1% | [6] 71.5% | [7] 68.6% | [8] 93.2% | [9] 91.2% | [10] 99.1% | [11] 81.4% | [12] 54.7% | [13] 93.1% | [14] 84.9% | [15] 78% | [16] 89.7% | [17] 95.1% | [18] 99.6% | [19] 90.1% | [20] 100%

S=c1nc(-c2ccccc2)oc(=NC2CCCCC2)n1C1CCCCC1
inactive: [1] 61.1% | [2] 105% | [3] 28.3% | [4] 62.8% | [5] 10.7% | [8] 31.5% | [9] 43% | [10] 58.8% | [11] 13.4% | [13] 94.9% | [14] 81.8% | [15] 81.5% | [16] 34.1% | [18] 65.2% | [19] 95% | [20] 84.8%
active: [6] -24.9% | [7] -25.6% | [12] -42.6% | [17] 2.95%

COc1ccc(C(=O)COC(=O)[C@H](C[Se][Se]C[C@H](NC(=O)c2ccc(Br)cc2F)C(=O)OCC(=O)c2ccc(OC)cc2)NC(=O)c2ccc(Br)cc2F)cc1
active: [1] -50.3% | [2] -69.5% | [3] 0.597% | [4] -72.4% | [5] -36.6% | [6] -27.9% | [7] -69.5% | [8] -3.84% | [9] -95.8% | [10] -45.6% | [11] -70.6% | [12] 9.64% | [13] -45.9% | [14] -57.5% | [15] -90.5% | [16] -54.3% | [17] -31.7% | [18] -93.9% | [19] -43.8% | [20] -73.9%

CCS(=O)(=O)c1ncnc2nc[nH]c12
inactive: [1] 111% | [2] 94.2% | [3] 106% | [4] 93.5% | [5] 105% | [6] 77.1% | [7] 65.4% | [8] 89.4% | [9] 95% | [10] 102% | [11] 112% | [12] 101% | [13] 106% | [14] 111% | [15] 113% | [16] 104% | [17] 99.8% | [18] 95.1% | [19] 93.1% | [20] 88.1%

COc1nc2ccc(C)cc2cc1-c1nc2c(cnn2-c2ccccc2)c(=O)[nH]1
inactive: [1] 80.5% | [2] 92% | [3] 95.9% | [4] 70.9% | [5] 80.3% | [6] 78.9% | [7] 56.5% | [8] 84.3% | [9] 95.3% | [10] 86.3% | [11] 97.2% | [12] 34.8% | [13] 126% | [14] 103% | [15] 89.4% | [16] 93.8% | [17] 90.9% | [18] 99.9% | [19] 86.4% | [20] 71%

Cc1cc(=O)[nH]c(=O)n1Cc1cn(-c2c3ccccc3nc3ccccc23)nn1
inactive: [1] 94% | [2] 105% | [3] 105% | [4] 95.6% | [5] 99.3% | [6] 67.6% | [8] 92.3% | [9] 79.4% | [10] 96.1% | [11] 15.7% | [13] 93.6% | [14] 77.3% | [15] 90.7% | [16] 90.4% | [17] 102% | [18] 98.9% | [19] 67% | [20] 97.8%
active: [7] -74.3% | [12] 7.13%

CC1(C)C2CC1C1(/C=N\Nc3ccccc3)C(C2)C(C#N)(C#N)C1(C#N)C#N (stereo not given)
inactive: [1] 85.1% | [2] 86.8% | [3] 80.4% | [4] 86.1% | [5] 99% | [6] 80.9% | [7] 77.8% | [8] 93.4% | [9] 100% | [10] 115% | [11] 101% | [12] 84.9% | [13] 97.7% | [14] 75.8% | [15] 103% | [16] 86.3% | [17] 104% | [18] 107% | [19] 98.9% | [20] 83.6%

CCOC(=O)c1c(C)oc2ncnc(N3CCN(C(=O)COc4ccc(C(C)(C)C)cc4)CC3)c12
inactive: [1] 72.5% | [2] 66.5% | [3] 88.8% | [4] 90.8% | [5] 91.4% | [6] 62.9% | [7] 77.9% | [8] 86% | [9] 99.1% | [10] 76.9% | [11] 87.5% | [12] 53.5% | [13] 70.2% | [14] 80.5% | [15] 92.1% | [16] 91% | [17] 79.9% | [18] 96.1% | [19] 78.4% | [20] 74.5%

NS(=O)(=O)c1ccc(-n2nc(C(=O)N/N=C\c3ccc(F)cc3)cc2-c2ccc(Br)cc2)cc1
inactive: [1] 83.9% | [2] 81.9% | [3] 94.3% | [4] 65.3% | [5] 84.1% | [6] 67.8% | [7] 54.2% | [8] 74.3% | [9] 106% | [10] 83.1% | [11] 93.4% | [12] 18% | [13] 68.3% | [14] 85.3% | [15] 77.8% | [16] 82.2% | [17] 74.6% | [18] 89.7% | [19] 86.1% | [20] 79.7%

O=c1ccn(Cc2cn(-c3c4ccccc4nc4ccccc34)nn2)c(=O)[nH]1
active: [7] -57.4%
inactive: [1] 94% | [2] 102% | [3] 99.2% | [4] 97.7% | [5] 96.5% | [6] 84.7% | [8] 91.2% | [9] 90.9% | [10] 108% | [11] 74.6% | [12] 33.1% | [13] 98.6% | [14] 89.4% | [15] 98.2% | [16] 99.6% | [17] 106% | [18] 101% | [19] 85.6% | [20] 98.4%

N/C(=N\c1nc2ccccc2s1)NC(=O)Nc1cccc2ccccc12
active: [7] 5.26% | [10] 3.54% | [12] 9.12% | [15] -2.29% | [18] -21% | [20] 5.44%
inactive: [1] 29.6% | [2] 66.8% | [3] 41.8% | [4] 34.5% | [5] 10.7% | [6] 48.4% | [8] 27.7% | [9] 34.5% | [11] 23.2% | [13] 59.7% | [14] 52% | [16] 56.4% | [17] 33.3% | [19] 67.4%

COc1ccccc1/C=C1\Oc2cc(OCCN3CCC(Cc4ccccc4)CC3)ccc2C1=O
inactive: [1] 93.9% | [2] 96.9% | [3] 85.6% | [4] 103% | [5] 93% | [6] 57.8% | [7] 91.7% | [8] 96.2% | [9] 80% | [10] 38.4% | [11] 102% | [12] 27.6% | [13] 76.8% | [14] 90.3% | [15] 69.9% | [16] 84.4% | [17] 96.6% | [18] 93.8% | [19] 95.1% | [20] 65.9%
